Source: PubChem BioAssay AID504339 (National Center for Advancing Translational Sciences (NCATS), 2011)
Out of some 390,000 compounds screened, about 17,000 (4.4%) were called active. About 8% were inconclusive and are not listed. This excerpt belongs to a sample that is enriched for actives. A number with no mark means an inactive call. Calls come from the whole dose curve; as a rule, active = well fitted inhibition curve with a large enough effect; inconclusive = small, poorly fitted or top-dose-only effect; inactive = no such curve, though single readings can be large or run the other way.

These compounds were tested against Lysine-specific demethylase 4A (Homo sapiens) (UniProt O75164) (assay: qHTS Assay for Inhibitors of JMJD2A-Tudor Domain). Conditions: AlphaScreen JMJD2A-Tudor / H3K4me3 peptide binding; series mostly up to 114 µM; activity change, negative = inhibition: at the top concentration.
Description: JMJD2A is a jumonji-domain-containing lysine demethylase that uses Fe(II) together with 2-OG to effect oxidative demethylation of histones. Methylation is one of many […] modification that affect epigenetic transcription. […] It is proposed that the functions of JmjD2A binding to the histones, is to maintain marks after they are installed and to spread the modifications by […], establishing a self-propagating cycle for rapid methylation over a large area of chromatin. […] Thus, small molecule targeting of the JMJD2A-tudor domain interaction with its target methylhistone mark is expected to enable sophisticated experiments probing the fine regulatory pathways leading to selective demethylation of a given methyllysine locus based on the methylation state of adjacent histone marks. A quantitative high throughput AlphaScreen has been developed to identify small molecule inhibitors based on a protocol published by NCGC and SGC [4].
Although AlphaScreen has significant advantages with its utility in a variety of epigenetic target assays, the primary screening data provided in this deposition should be used with caution due to the prevalence of screening artifacts. The top compound concentration tested was high (>100uM) in this assay, which increases number of actives and potential artifacts. An AlphaScreen counterscreen is highly recommended to be run against any putative actives to eliminate non-specific artifacts. Alternatively, one can use other AlphaScreen assays in PubChem to filter out promiscuous hits.
[1] Lee, J. et al. Distinct binding modes specify the recognition of methylated histone H3K4 and H4K20 by JMJD2A-tudor. Nat Struct Mol Biol. 15(1); 109-11. 2008. PMID: 18084306
[2] Yasgar, et al. Compound Management for Quantitative High-Throughput Screening. JALA. 2008 Apr;13(2):79-89. PMID: 18496600
[3] Inglese, et al. Quantitative high-throughput screening: a titration-based approach that efficiently identifies biological activities in large chemical libraries. Proc Natl Acad Sci. 1;103(31):11473-8. 2006. PMID: 16864780
[4] Quinn et al. A homogeneous method for investigation of methyl-dependent protein-protein interactions in epigenetics. Nucleic Acids Res., 38(2):e11. 2010. PMID: […]
[5] Baell,Holloway. New substructure filters for removal of pan assay interference compounds (PAINS) from screening libraries and for their exclusion in bioassays. J Med Chem. 53(7):2719-40. 2010. PMID: 20131845
NIH Molecular Libraries Probe Production Network [MLPCN]
NIH Chemical Genomics Center [NCGC]
Structural Genomics Consortium (SGC)
To each well of a 1,536w plate, 2ul of JMJD2A-Tudor (final 100nM) and 1ul biotinylated histone peptide methylated at Lys4 [b-H3(1-18)K4me3] (final 50nM) were added in 1x PBS buffer, pH 7.4, containing 0.01% Tween-20, using a nanoliter dispenser. Formation of a protein-peptide complex proceeded at room temperature for 30 min. A Kalypsys pin-tool transferred 23nl of library compound solution in DMSO to each well. Following a 30 min incubation of the protein-peptide complex with compounds at room temperature, a mixture of 40 µg/mL each streptavidin-coated donor and nickel chelate acceptor AlphaScreen beads (final 10 µg/mL) was added in a 1ul dispense for a final volume of 4ul, followed by a brief centrifugation (1000 rpm, 1 min). Plates were incubated protected from the light for 20 min at room temperature. Microplates were then read on an EnVision multilabel plate reader using the 1,536 plate HTS AlphaScreen aperture (excitation time 80 ms, measurement time 240 ms).
% is set by controls: 0 for no effect and ±100 for the full control effect; potency is the fitted concentration of half-maximal effect.
Note: nearly all actives have a fitted effect of over 50% in size.

Lysine-specific demethylase 4A (Homo sapiens), sequence (O75164 whole entry, looked up, the tested form may be a part): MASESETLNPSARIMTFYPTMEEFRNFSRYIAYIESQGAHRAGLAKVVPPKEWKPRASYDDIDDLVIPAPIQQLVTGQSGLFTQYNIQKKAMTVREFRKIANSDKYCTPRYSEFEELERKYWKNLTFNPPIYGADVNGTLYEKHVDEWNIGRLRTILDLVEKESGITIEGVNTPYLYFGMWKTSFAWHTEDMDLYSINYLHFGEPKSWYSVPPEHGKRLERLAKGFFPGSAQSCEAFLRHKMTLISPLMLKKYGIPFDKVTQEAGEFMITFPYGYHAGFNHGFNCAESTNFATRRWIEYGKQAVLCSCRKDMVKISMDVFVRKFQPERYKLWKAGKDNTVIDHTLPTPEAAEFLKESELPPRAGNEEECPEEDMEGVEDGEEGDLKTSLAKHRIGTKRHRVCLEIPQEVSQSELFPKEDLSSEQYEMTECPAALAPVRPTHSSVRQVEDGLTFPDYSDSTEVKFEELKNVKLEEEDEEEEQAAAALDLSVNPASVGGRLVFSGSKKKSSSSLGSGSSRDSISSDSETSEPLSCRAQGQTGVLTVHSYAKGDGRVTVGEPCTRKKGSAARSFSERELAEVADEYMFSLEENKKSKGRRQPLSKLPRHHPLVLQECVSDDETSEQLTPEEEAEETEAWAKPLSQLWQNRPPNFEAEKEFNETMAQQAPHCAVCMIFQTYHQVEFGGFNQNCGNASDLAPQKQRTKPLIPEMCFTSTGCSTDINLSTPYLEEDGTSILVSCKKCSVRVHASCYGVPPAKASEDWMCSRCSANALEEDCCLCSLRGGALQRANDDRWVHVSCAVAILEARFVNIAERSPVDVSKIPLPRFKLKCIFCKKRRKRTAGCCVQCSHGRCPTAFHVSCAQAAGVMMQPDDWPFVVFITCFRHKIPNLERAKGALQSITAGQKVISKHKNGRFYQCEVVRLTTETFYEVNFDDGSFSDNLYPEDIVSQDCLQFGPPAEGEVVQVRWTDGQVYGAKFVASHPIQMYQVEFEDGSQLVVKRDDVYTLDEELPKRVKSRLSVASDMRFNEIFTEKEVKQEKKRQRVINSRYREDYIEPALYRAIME

Compared with `CCC(=O)Nc1c(C(=O)N2CCN(c3ccc(F)cc3)CC2)oc2ccccc12`, `CC(=O)N1CCN(C(=O)c2cc(-c3ccc(C)o3)nc3ccccc23)CC1` is higher in “activity change, negative = inhibition” value: -26.9% for the first, -10.9% for the second.

First: Cc1ccccc1CCNC(=O)C1CCN(c2nc3ccccc3nc2C(F)(F)F)CC1
Second: CCCn1c(NCc2ccccc2F)nc2ccccc21
The “activity change, negative = inhibition” value of the first is lower: -6.17% for the first, 4.36% for the second.

Compared with `COc1ccc2c(c1)c(N1CCCC1=O)c(C(=O)Nc1ccc(OC)c(Cl)c1)n2C`, `COc1ccc(-c2cc(C(=O)N(C)CC(=O)Nc3ccccc3Cl)c3ccccc3n2)cc1OC` is higher in “activity change, negative = inhibition” value: -28.3% for the first, 5.52% for the second.

First: Cc1nnc(N2CCC(C(=O)Nc3ccc(F)cc3)CC2)c2nn(-c3ccc(Cl)cc3)c(C)c12
Second: CCOC(=O)C1CCN(C(c2ccc(F)cc2)c2sc3nc(-c4ccco4)nn3c2O)CC1 (stereo not given)
The “activity change, negative = inhibition” value of the first is higher: 5.17% for the first, 0% for the second.

Compared with `COc1ccc(Cl)cc1-n1c(CCC(=O)O)ccc1-c1ccc(C)cc1`, `COc1cccc(CNC(=O)Cc2csc3nc(-c4ccccc4)cn23)c1` is higher in “activity change, negative = inhibition” value: -35.3% for the first, -22.7% for the second.

Going from `CC(C)n1c(=S)[nH]c2cc(C(F)(F)F)ccc21` to `O=c1c2ccccc2c(-c2ccc(F)cc2)nn1-c1ccc(C(F)(F)F)cc1`, the “activity change, negative = inhibition” value rises from -16.9% to 28.6%.

Going from `Cc1c(NC(=O)Cc2ccccc2)cccc1-c1nc2cccnc2s1` to `CCCCc1nn2c(=O)cc(COC(=O)c3cccc(NC(=O)COc4ccccc4)c3)nc2s1`, the “activity change, negative = inhibition” value rises from -22.5% to -5.96%.

First: CCCC/S(C)=N/S(=O)(=O)c1ccc(C)cc1 (stereo not given)
Second: CC/S(CC1CC1(Cl)Cl)=N\S(=O)(=O)c1ccc(C)cc1 (stereo not given)
The “activity change, negative = inhibition” value of the first is higher: -1.74% for the first, -13.1% for the second.

First: O=C(Nc1ccc(F)cc1F)N1CCCN(CCOc2ccccc2)CC1
Second: CCOc1ccc(C(=O)N2CCN(CCc3ccccn3)CC2)cc1
The “activity change, negative = inhibition” value of the first is lower: -21.4% for the first, -17.5% for the second.

Going from `CCCCOc1ccc(C(C)(O)CCN2CCOCC2)cc1` (stereo not given) to `C#CC(CCN1CCCCC1)(OC)c1ccccc1` (stereo not given), the “activity change, negative = inhibition” value rises from -11.1% to -6.8%.

First: Clc1ccccc1-c1cc(COc2ccc3ccccc3c2)no1
Second: COc1cccc(C(=O)Nc2ccc3oc(-c4ccc5ccccc5c4)nc3c2)c1
The “activity change, negative = inhibition” value of the first is higher: 186% for the first, -27.5% for the second.

Going from `O=C(Nc1ccccc1Cl)N1CCC(CN2CCCCC2)CC1` to `CCCn1c(NC(=O)C23CC4CC(CC(O)(C4)C2)C3)nc2ccccc21`, the “activity change, negative = inhibition” value falls from 3.85% to -14.9%.

Going from `O=C(CSCc1cnn(-c2ccccc2)c1-n1cccc1)NCc1ccc(Cl)cc1` to `Cc1ccc(Cl)cc1N(C)C(=O)Cn1nc(Cc2cccnc2)c2ccccc2c1=O`, the “activity change, negative = inhibition” value falls from -6.62% to -28.5%.

Going from `CCOc1ccc(OCC)c(NC(=O)c2cc(C)nc3c2c(C)nn3-c2cccc(Cl)c2C)c1` to `Cc1cc(C)c2oc(-c3cccc(NC(=O)c4cccc(F)c4)c3C)nc2c1`, the “activity change, negative = inhibition” value falls from 2.27% to -10.8%.

First: CCOc1ccc(NC(=O)C(CC(C)C)N2Cc3ccccc3C2=O)cc1 (stereo not given)
Second: COc1ccc(NC(=O)CN(C)C(=O)c2n[nH]c3ccccc23)cc1
The “activity change, negative = inhibition” value of the first is higher: 0% for the first, -9.29% for the second.

Compared with `CCNC(=O)c1cc2n(n1)CCCN(Cc1ccc(C)cc1)C2=O`, `CCCC(=O)Nc1cc2nn(-c3ccccc3)nc2cc1C` is lower in “activity change, negative = inhibition” value: 6.29% for the first, 1.96% for the second.

First: Cc1cc(NC(=O)C2CCC(CNS(=O)(=O)c3ccc(Br)s3)CC2)ccc1Br (stereo not given)
Second: CCCC(=O)Nc1ccc(NC(=O)c2sc3ccccc3c2Cl)cc1
The “activity change, negative = inhibition” value of the first is higher: -1.03% for the first, -8.17% for the second.

Compared with `CSc1ncccc1C(=O)Nc1ccc(C)cn1`, `Cc1ccc(F)cc1NC(=O)CCSc1nc(-c2ccco2)cc(C(F)(F)F)n1` is lower in “activity change, negative = inhibition” value: -6.9% for the first, -14.1% for the second.

Going from `CCC1CN(S(=O)(=O)c2cc(-c3cc(C)no3)ccc2C)c2cc(C)ccc2O1` (stereo not given) to `COc1ccc(-c2nc(Cn3c(=O)cc(C)c4c(C)nn(-c5ccccc5)c43)c(C)o2)cc1OC`, the “activity change, negative = inhibition” value rises from -13.3% to -13%.

First: CCOC(=O)c1cc2c(=O)n3ccccc3nc2n(CC2CCCO2)c1=NC(=O)c1ccc(C(C)(C)C)cc1 (stereo not given)
Second: CCOc1ccccc1NC(=O)Cn1c(=O)n(Cc2ccco2)c(=O)c2sc3ccccc3c21
The “activity change, negative = inhibition” value of the first is higher: 7.85% for the first, -20.5% for the second.

For `COC(=O)c1cc(NC(=O)c2sc3ccccc3c2Cl)cc(C(=O)OC)c1`, the “activity change, negative = inhibition” value was -8.5%.

`FC(F)(F)c1ccc(-n2cn[nH]c2=S)cc1` was tested, and the Potency was 8.91 µM (active).
For `Cc1ccc(S(=O)(=O)/N=S(\C)C(C)C)cc1` (stereo not given), the Potency was 50.1 µM (active).
`c1ccc2cc(OCCN3CCCC3)ccc2c1` was tested, and the Potency was 7.94 µM (active).
For `CC(C)(c1ccccc1)c1ccc(OCCN2CCCC2)cc1`, the Potency was 20 µM (active).
For `Cc1ccc(NC(=O)c2cc(-c3ccc(C)o3)nc3ccccc23)nc1`, the Potency was 35.5 µM (active).
With `COc1ccc(NC(=O)CN(C)C(=O)c2cc(-c3ccc(C)o3)nc3ccccc23)cc1` the Potency was 89.1 µM (active).
In the case of `CCCn1c(NCc2ccc(N(CC)CC)cc2)nc2ccccc21`, the Potency is reported as 39.8 µM (active).
In the case of `CCOc1ccccc1/C=c1\sc2nc(-c3ccco3)nn2c1=O`, the Potency is reported as 56.2 µM (active).
For `Oc1ccc(N=Cc2sc3ccccc3c2Cl)cc1`, the Potency was 50.1 µM (active).
